Assay outcomes deposited in PubChem by National Center for Advancing Translational Sciences (NCATS).
HT1080 IDH1KD tx: qHTS for induction of synthetic lethality in tumor cells producing 2HG: qHTS for the HT-1080-IDH1KD cell line; HT-1080 IDH1 knockdown viability, ATP luminescence, 48 h; Potency, µM (highest dose often 46.1 µM), inactives show top-dose activity, negative = toxicity, hits mostly cytotoxic; actives 2% (n = 360,000); AID 686971, 2013;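 note: potency is the fitted concentration of half-maximal effect; 0% = DMSO wells and -100% = cell-free medium wells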
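% activity derives from luminescence (CellTiter-Glo), normalised to DMSO and no-cell wells. HT-1080-IDH1KD cells, 750/well, had 48 h compound exposure at 37 °C.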
TDP1 cell noCPT: qHTS for Inhibitors of human tyrosyl-DNA phosphodiesterase 1 (TDP1): qHTS in cells in absence of CPT; DT40 Tdp1-/- hTDP1 cells, no CPT, ATP luminescence, 48 h; Potency, µM (top dose mostly 46.2 µM), for the others: top-dose activity change, negative = growth inhibition, actives largely listed as inhibitors; actives 15% (n = 420,000); AID 686978, 2013; note: potency is the fitted concentration of half-maximal effect; nearly all actives have a fitted effect of over 55% in size
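Luminescent ATP content (CellTiter-Glo) served as the growth readout. Knockout chicken DT40 cells expressing human TDP1 were exposed to compounds without camptothecin for a minimum 48 hr at 37 °C.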
IL1B secr inh: qHTS for Inhibitors of Inflammasome Signaling: IL-1-beta AlphaLISA Primary Screen. actives 4.7% (n = 360,000). THP-1 LPS/ATP IL-1B secretion, AlphaLISA, 16 h; active compounds read low. activity change, % at 57.5 µM. AID 743279, 2014; in the data active = activity change below about -50%; inconclusive = mostly about -30% to -49%
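Secreted IL-1B measured by AlphaLISA bead assay after 16 h compound exposure of THP-1 cells; compounds (final up to 57.5 uM) added 1 h before LPS (250 ng/mL) and ATP (1.25 mM) stimulation; lower signal means less secretion.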
ELG1 repair inh: qHTS screen for small molecules that inhibit ELG1-dependent DNA repair in human embryonic kidney (HEK293T) cells expressing luciferase-tagged ELG1; actives 2.3% (n = 330,000); Potency, µM (titrated, usually from 46.1 µM), for the others: at the highest dose activity change, negative = inhibition, actives largely listed as inhibitors; AID 504467, 2011; HEK293T ELG1-luciferase reporter, luminescence, 16 h; DNA damage induced by 5-fluorouridine; note: potency is the fitted concentration of half-maximal effect; nearly all actives have a fitted effect of over 55% in size
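HEK293T cells expressing luciferase-tagged ELG1 (2,000/well) received 5-Fluorouridine plus compound or DMSO for 16 hr at 37 °C. Luciferase was read by ONE-Glo luminescence after 30 min at room temperature.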
TDP1 cell CPT: qHTS for Inhibitors of human tyrosyl-DNA phosphodiesterase 1 (TDP1): qHTS in cells in presence of CPT; chicken DT40 Tdp1-/-;hTDP1 cells + 20 nM CPT, ATP luminescence, 48 h; Potency, µM (titrated, usually from 46.2 µM), for inactives: at the top dose activity change, negative = growth inhibition, most hits filed as inhibitors; actives 12% (n = 420,000); note: potency is the fitted concentration of half-maximal effect; nearly all actives have a fitted effect of over 55% in size
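Cell growth measured by CellTiter-Glo luminescence after a minimum 48 h, 37 C compound exposure with 20 nM CPT in Tdp1-knockout DT40 cells stably expressing hTDP1, seeded 400/well; qHTS titration format.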
HT1080NT lethal: qHTS for induction of synthetic lethality in tumor cells producing 2HG: qHTS for the HT-1080-NT fibrosarcoma cell line. HT-1080-NT fibrosarcoma viability, CellTiter-Glo ATP luminescence, 48 h. Potency, µM (highest dose often 46.1 µM), for inactives: at the highest dose activity, negative = less viability, actives largely listed as cytotoxic. actives 1.6% (n = 360,000);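 note: NT is the 2HG producing partner of a matched IDH1 knockdown line; potency is the fitted concentration of half-maximal effect; 0% = DMSO-treated cells and -100% = media-only wells without cells; nearly all actives have a fitted effect of over 55% in size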
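Fibrosarcoma NT cells, 750 per well in 5% FBS RPMI, were exposed to compound for 48 hours. Viability: CellTiter-Glo luminescence.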
* = called active by the depositor; ? = inconclusive; / = no result given. Most compounds without a hit are left out; they make up all but 19% or so of the library. Unless noted, calls come from the whole dose curve; as a rule, active = well fitted curve in the direction sought with a large enough effect; inconclusive = small, poorly fitted or top-dose-only effect, or another doubt; inactive = no such curve, though single readings can be large; an effect the other way counts as inactive or inconclusive. Unless noted, % is set by controls: 0 for no effect and ±100 for the full control effect.

SMILES | HT1080 IDH1KD tx | TDP1 cell noCPT | IL1B secr inh | ELG1 repair inh | TDP1 cell CPT | HT1080NT lethal
CCOC(=O)Cc1csc(NC(=O)CSc2nnc(-n3nc(C)cc3C)c3ccccc23)n1 | -2.9% | ? | 13.4 | ? | -28.3% | -13.6%
Cc1nc(N=Nc2cc(S(=O)(=O)O)ccc2S(=O)(=O)O)c(COP(=O)(O)O)c(C=O)c1O | / | -15.2% | / | / | 6.7% | /
Cc1ccc(NC(=O)c2cc(CC(C)C)nc3ccccc23)cc1 | -4.7% | ? | ? | 20.6µM* | -6.1% | -0.2%
Cc1cc(SCC(=O)NC(=O)NCc2ccco2)nc2ccccc12 | 3.0% | -23.9% | 13.0 | -11.9% | ? | 2.1%
C=CCc1ccccc1OCCSc1nc(-c2ccc(C(C)(C)C)cc2)nc2cc(=O)[nH]n12 | / | ? | / | / | 23.1µM* | /
COc1ncc2nc(-c3cccs3)c(=O)n(-c3ccccc3)c2n1 | / | -3.1% | / | / | 9.4% | /
CCn1cc(C(=O)Nc2ncccc2O)c(=O)c2cc(F)c(N3CCN(C(=O)c4ccco4)CC3)cc21 | 6.6% | 8.2µM* | -1.3 | ? | 13µM* | 4.7%
COCc1c(C(=O)OCC(=O)c2c(N)n(CC(C)C)c(=O)n(C)c2=O)oc2ccccc12 | -1.1% | 20.6µM* | 3.3 | ? | 18.4µM* | -10.7%
CCc1ccc(OCC(=O)Nc2ccc3[nH]ncc3c2)cc1 | 0.9% | -6.8% | -2.5 | -22.9% | ? | 7.2%
CNC(=O)C(=O)NCC1OCCN1S(=O)(=O)c1ccc(OC)c(OC)c1 (stereo not drawn) | 6.7% | 2.3% | 11.4 | 15.5% | 12.7% | -0.6%
CN(C(=S)NC(=O)C12CC3CC(CC(C3)C1)C2)c1ccc(O)cc1 | -15.0% | 4.61µM* | 38.2 | 13.4% | 5.8µM* | -8.0%
CCNC(=O)C1(C)CCCN(Cc2cc(-c3ccccc3)n(C)n2)C1 (stereo not drawn) | 6.0% | -19.0% | -19.4 | / | ? | 0.5%
FC(F)OC(Cl)C(F)(F)F (stereo not drawn) | / | -4.1% | / | / | 9.5% | /
CC1(C(=O)NS(=O)(=O)C2CC2)CCCN(C(=O)c2ccccc2OC(F)(F)F)C1 (stereo not drawn) | 11.4% | 9.2µM* | 12.1 | / | ? | 22.1%
CCn1c(O)c(N=NC(=O)c2cccs2)c2ccccc21 | 10.0% | 14.6µM* | 29.2 | ? | 23.1µM* | 13.8%
CCOC(=O)C1=CCC(c2cccc(Cl)c2)N(S(=O)(=O)c2ccc(C)cc2)C1 (stereo not drawn) | ? | 11.6µM* | 34.0 | / | 14.6µM* | -18.0%
Cc1ccc(N2CC(=O)N(NC(=O)c3sc4nc(C)cc(C)c4c3N)CC2=O)cc1 | 1.4% | 6.6% | 8.4 | 3.3% | 6.0% | 17.5%
O=C1c2ccccc2NC2CCCCCN12 (stereo not drawn) | 9.1% | -2.9% | 0.4 | 3.9% | -3.2% | 7.9%
O=C(C[n+]1cc(-c2ccccc2)n2c1CCC2)Nc1nc(-c2ccc(F)cc2)cs1 | -7.3% | 16.4µM* | 0.0 | 0.6% | ? | -9.5%
